Records with an inconclusive call do not appear. The source made the active and inactive calls. Unless noted, calls follow the shape of the dose curve; as a rule, active = well fitted curve in the direction sought with a large enough effect in the repeat runs; inconclusive = weak or mixed curves; inactive = no such curve, though single readings can be large; an effect the other way counts as inactive or inconclusive.
Experiments:
[1] = qHTS assay for small molecule agonists of the p53 signaling pathway (AID 651631; calls by dose curve; also: nearly all actives have a fitted effect of over 15% in size)
Procedure, shortened: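 Beta-lactamase reporter activity under p53 response elements was quantified in HCT-116 cells by FRET fluorescence, following 16 h incubation with test compounds at 37 °C and 2 h substrate development at room temperature.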

[2] = qHTS assay for small molecules that induce genotoxicity in human embryonic kidney cells expressing luciferase-tagged ATAD5 (AID 651632); also: nearly all actives have a fitted effect of over 15% in size
Procedure, shortened: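 HEK293T cells carrying luciferase-tagged ATAD5 were given compound or DMSO vehicle and incubated 16 hr at 37C, 5% CO2. Luciferase activity was read after 30 min at room temperature with Amplite; a rise signals genotoxic stress.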

[3] = qHTS assay for small molecule agonists of the p53 signaling pathway - cell viability (AID 651633; calls by dose curve;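 also: p53RE-bla HCT reporter cells with a stable beta-lactamase p53 reporter; series mostly up to about 83 µM; nearly all actives have a fitted effect of over 30% in size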)
Procedure, shortened: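 p53RE-bla cells, seeded at 4,000 per well and rested 5 h at 37 C/5% CO2, received compounds in DMSO for 16 h at 37 C. CellTiter-Glo was then added, and luminescence was read after 30 min at room temperature to gauge cytotoxicity.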

[4] = qHTS assay for small molecules that induce genotoxicity in human embryonic kidney cells expressing luciferase-tagged ATAD5 - cell viability (AID 651634; calls by dose curve; also: nearly all actives have a fitted effect of over 25% in size)
Procedure, shortened: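 HEK293T cells carrying luciferase-tagged ATAD5, 2,000 cells/well, exposed to compound for 15.5 hr at 37C. Viability read as live-cell protease activity by CellTiter-Fluor fluorescence after 30 min at 37C.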

[5] = qHTS assay for small molecule disruptors of the mitochondrial membrane potential - cell viability (AID 720634; calls by dose curve;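 also: human HepG2 liver cancer cells; series mostly up to about 83 µM; nearly all actives have a fitted effect of over 20% in size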)
Procedure, shortened: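 HepG2 cells, 2,000 per well, attached overnight, then treated 1 hr at 37 C, 5% CO2. Viability read as ATP by CellTiter-Glo luminescence after 30 min at room temperature. Read in the same wells as the m-MPI membrane-potential dye assay.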

[6] = qHTS assay for small molecule disruptors of the mitochondrial membrane potential (AID 720635)
Procedure, shortened: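 HepG2 cells (2,000/well) attached overnight at 37C, then took compound for 1 hr at 37C, 5% CO2. Mito-MPS dye was added for 30 min; fluorescence was read at 490/535 nm (monomers) and 540/590 nm (aggregates).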

[7] = qHTS assay to test for compound auto fluorescence at 535 nm (green) in HepG2 cells (AID 720675)
[8] = qHTS assay to test for compound auto fluorescence at 460 nm (blue) in HEK293 cells (AID 720678)
Procedure, shortened: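 Intrinsic compound fluorescence is recorded in live HEK293 cultures after overnight incubation at 37C, 5% CO2, using excitation 405 nm and emission 460 nm. Values are referenced to triamterene.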

[9] = qHTS assay to test for compound auto fluorescence at 590 nm (red) in HEK293 cells (AID 720679)
Procedure, shortened: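 Red autofluorescence, HEK293 cells: 2,000 cells/well; attach 4-5 hr 37C; add 23 nL cpd or DMSO; incubate o/n 37C 5% CO2; read Ex540/Em590; Rose Bengal sodium reference.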

[10] = qHTS assay to test for compound auto fluorescence at 535 nm (green) in HEK293 cells (AID 720680)
[11] = qHTS assay to test for compound auto fluorescence at 460 nm (blue) in HEK293 cell free culture (AID 720681)
Procedure, shortened: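 Test compounds were pinned into cell-free culture medium (DMEM with 10% FBS) and fluorescence was read directly at Ex/Em 405/460 nm. Signals were expressed as fluorescence equivalents of triamterene, with DMSO vehicle as control.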

[12] = qHTS assay to test for compound auto fluorescence at 535 nm (green) in HEK293 cell free culture (AID 720682)
Procedure, shortened: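 Each library compound, or DMSO control, is added by pintool to medium alone, comprising DMEM and 10% FBS. Emission at 535 nm following 485 nm excitation is quantified against fluorescein.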

[13] = qHTS assay to test for compound auto fluorescence at 590 nm (red) in HEK293 cell free culture (AID 720683)
Procedure, shortened: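 Tox21 10K library compounds were pinned into cell-free DMEM with 10% FBS and fluorescence was read at excitation 540 nm. Activity is expressed as Rose Bengal sodium equivalency.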

[14] = qHTS assay to test for compound auto fluorescence at 590 nm (red) in HepG2 cell free culture (AID 720684)
Procedure, shortened: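 Red fluorescence (540 nm excitation, 590 nm emission) was measured after compound transfer into cell-free MEM supplemented with 10% FBS. Values are equivalencies against Rose Bengal sodium.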

[15] = qHTS assay to test for compound auto fluorescence at 460 nm (blue) in HepG2 cell free culture (AID 720685)
Procedure, shortened: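 Compound (23 nL) or DMSO pinned into cell-free MEM with 10% FBS; blue fluorescence read at 405/460 nm excitation/emission, expressed as auto-fluorescence equivalency to triamterene.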

[16] = qHTS assay to test for compound auto fluorescence at 535 nm (green) in HepG2 cell free culture (AID 720686)
[17] = qHTS assay to test for compound auto fluorescence at 460 nm (blue) in HepG2 cells (AID 720687)
Procedure, shortened: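 Cells (2,000/well in MEM with 10% FBS) attached overnight at 37 C, then were exposed to compound or DMSO for 1 hr at 37 C, 5% CO2. Fluorescence read at Ex/Em 405/460 nm, expressed as triamterene-equivalent signal.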

[18] = target: Glucocorticoid receptor (Homo sapiens) (UniProt P04150); assay: qHTS assay to identify small molecule agonists of the glucocorticoid receptor (GR) signaling pathway (AID 720691; active = well fitted activation curve with a large enough effect in the signal ratio in the repeat runs, not every such curve was filed as active; the % refers to the signal ratio)
Sequence of Glucocorticoid receptor (Homo sapiens) (P04150 whole entry, looked up): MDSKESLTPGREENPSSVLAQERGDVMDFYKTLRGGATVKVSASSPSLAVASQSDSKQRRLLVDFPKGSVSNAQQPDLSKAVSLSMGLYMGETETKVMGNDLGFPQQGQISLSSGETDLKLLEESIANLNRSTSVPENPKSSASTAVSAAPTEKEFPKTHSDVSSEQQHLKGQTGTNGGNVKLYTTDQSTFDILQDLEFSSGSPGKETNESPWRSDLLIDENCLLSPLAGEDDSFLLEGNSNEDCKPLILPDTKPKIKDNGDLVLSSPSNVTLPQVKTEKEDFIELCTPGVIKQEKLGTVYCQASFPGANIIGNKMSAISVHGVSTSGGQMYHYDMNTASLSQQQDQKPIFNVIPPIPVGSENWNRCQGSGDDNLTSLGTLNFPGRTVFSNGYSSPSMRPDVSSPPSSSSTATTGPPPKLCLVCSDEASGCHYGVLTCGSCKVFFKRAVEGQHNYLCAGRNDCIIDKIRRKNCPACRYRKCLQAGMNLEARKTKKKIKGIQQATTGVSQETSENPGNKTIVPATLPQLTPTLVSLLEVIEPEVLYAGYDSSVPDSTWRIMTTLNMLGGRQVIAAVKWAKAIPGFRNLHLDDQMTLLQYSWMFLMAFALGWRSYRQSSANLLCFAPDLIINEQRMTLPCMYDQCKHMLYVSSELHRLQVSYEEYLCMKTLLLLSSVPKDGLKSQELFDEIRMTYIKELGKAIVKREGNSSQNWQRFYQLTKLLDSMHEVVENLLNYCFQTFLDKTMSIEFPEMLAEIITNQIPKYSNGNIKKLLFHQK
Procedure, shortened: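 GR-bla HeLa cells carrying a GRE-driven beta-lactamase reporter, exposed to compounds for 18 h at 37 C. Reporter activation read as fluorescence after 2 h with LiveBLAzer B/G FRET substrate at room temperature.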

[19] = target: Glucocorticoid receptor (Homo sapiens) (UniProt P04150); assay: qHTS assay to identify small molecule antagonists of the glucocorticoid receptor (GR) signaling pathway (AID 720692; active = well fitted inhibition curve with a large enough effect in the signal ratio in the repeat runs, not every such curve was filed as active; the % refers to the signal ratio)
Procedure, shortened: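 GR-bla HeLa cells carrying a GRE-driven beta-lactamase reporter received compound after 4 h plating, then dexamethasone (5 nM final). After 18 h at 37C, the FRET substrate was loaded for 2 h at room temperature and fluorescence read.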

[20] = qHTS assay for identifying genotoxic compounds that show differential cytotoxicity against isogenic chicken DT40 cell lines with known DNA damage response pathways - wild type cell line (AID 743012); also: nearly all actives have a fitted effect of over 60% in size
Procedure, shortened: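 Wild-type DT40 cells (300/well) exposed to compounds for 40 hours at 37 C/5% CO2. Viability read by CellTiter-Glo luminescence after 30 min at room temperature.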

[21] = qHTS assay for identifying genotoxic compounds that show differential cytotoxicity against isogenic chicken DT40 cell lines with known DNA damage response pathways - Rev3 mutant cell line (AID 743014); also: nearly all actives have a fitted effect of over 55% in size
[22] = qHTS assay for identifying genotoxic compounds that show differential cytotoxicity against isogenic chicken DT40 cell lines with known DNA damage response pathways - Rad54/Ku70 mutant cell line (AID 743015); also: nearly all actives have a fitted effect of over 60% in size
[23] = target: Androgen receptor (Homo sapiens) (UniProt P10275); assay: qHTS assay to identify small molecule antagonists of the androgen receptor (AR) signaling pathway (AID 743035; active = well fitted inhibition curve with a large enough effect in the signal ratio in the repeat runs, not every such curve was filed as active; the % refers to the signal ratio)
Sequence of Androgen receptor (Homo sapiens) (P10275 whole entry, looked up): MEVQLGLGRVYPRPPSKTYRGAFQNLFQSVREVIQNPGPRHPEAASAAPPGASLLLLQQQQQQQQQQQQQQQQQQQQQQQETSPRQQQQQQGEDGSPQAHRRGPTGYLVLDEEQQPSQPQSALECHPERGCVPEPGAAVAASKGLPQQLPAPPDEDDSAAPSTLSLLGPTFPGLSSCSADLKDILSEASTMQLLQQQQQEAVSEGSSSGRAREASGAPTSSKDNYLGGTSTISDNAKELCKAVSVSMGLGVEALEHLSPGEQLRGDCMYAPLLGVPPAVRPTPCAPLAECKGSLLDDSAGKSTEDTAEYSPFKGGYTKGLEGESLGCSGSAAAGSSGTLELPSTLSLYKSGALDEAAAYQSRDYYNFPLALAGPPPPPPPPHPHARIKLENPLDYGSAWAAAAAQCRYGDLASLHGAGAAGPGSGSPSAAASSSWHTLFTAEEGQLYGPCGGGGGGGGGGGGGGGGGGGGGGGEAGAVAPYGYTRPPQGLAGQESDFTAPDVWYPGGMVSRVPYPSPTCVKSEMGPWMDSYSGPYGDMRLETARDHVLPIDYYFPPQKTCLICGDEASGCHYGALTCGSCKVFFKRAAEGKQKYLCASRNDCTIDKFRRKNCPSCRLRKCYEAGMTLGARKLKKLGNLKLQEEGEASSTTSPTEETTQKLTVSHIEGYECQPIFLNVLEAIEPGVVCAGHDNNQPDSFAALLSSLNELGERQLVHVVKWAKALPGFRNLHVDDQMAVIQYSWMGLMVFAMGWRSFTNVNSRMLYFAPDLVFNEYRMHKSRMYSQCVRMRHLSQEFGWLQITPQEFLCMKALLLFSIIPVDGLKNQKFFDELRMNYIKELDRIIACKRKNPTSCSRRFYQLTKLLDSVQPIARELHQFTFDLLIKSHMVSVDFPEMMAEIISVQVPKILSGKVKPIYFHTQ
Procedure, shortened: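 HEK293 cells stably carrying UAS-beta-lactamase reporter, 2,000/well, given compounds plus R1881 agonist and incubated 16 h at 37C. LiveBLAzer B/G FRET substrate then added for 2 h at room temperature before fluorescence reading.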

Measured: Potency

NC(=O)CN1CC(O)CC1=O (stereo not drawn)
inactive: [1] | [2] | [3] | [4] | [5] | [6] | [7] | [8] | [9] | [10] | [11] | [12] | [13] | [14] | [15] | [16] | [17] | [18] | [19] | [20] | [21] | [22] | [23]

— PubChem BioAssay (Tox21)
